Sampled rows, rich in hits. Any-hit rate of the full collection: about 0.3%.
hcGAS inh: Primary biochemical luminescence assay for human cyclic GMP-AMP synthase inhibitors. inhibition, % at 12.5 µM. recombinant h-cGAS, ATP depletion, Kinase-Glo luminescence. 290,000 compounds, 0.081% hits. Q8N884. AID 1259398, 2018;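 also: 0% = vehicle reaction and 100% = reaction without DNA for no activity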
mcGAS lum: cyclic GMP-AMP synthase inhibitors, mouse, primary biochemical chemiluminescence. Q8C6L5. recombinant cGAS, Kinase-Glo ATP depletion luminescence. inhibition, % at 12.5 µM. 160,000 compounds, 0.15% hits. AID 1259399, 2018;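 also: 0% = negative control wells and 100% = reference inhibitor with no enzyme activity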
Target sequence (Q8C6L5 whole entry, looked up): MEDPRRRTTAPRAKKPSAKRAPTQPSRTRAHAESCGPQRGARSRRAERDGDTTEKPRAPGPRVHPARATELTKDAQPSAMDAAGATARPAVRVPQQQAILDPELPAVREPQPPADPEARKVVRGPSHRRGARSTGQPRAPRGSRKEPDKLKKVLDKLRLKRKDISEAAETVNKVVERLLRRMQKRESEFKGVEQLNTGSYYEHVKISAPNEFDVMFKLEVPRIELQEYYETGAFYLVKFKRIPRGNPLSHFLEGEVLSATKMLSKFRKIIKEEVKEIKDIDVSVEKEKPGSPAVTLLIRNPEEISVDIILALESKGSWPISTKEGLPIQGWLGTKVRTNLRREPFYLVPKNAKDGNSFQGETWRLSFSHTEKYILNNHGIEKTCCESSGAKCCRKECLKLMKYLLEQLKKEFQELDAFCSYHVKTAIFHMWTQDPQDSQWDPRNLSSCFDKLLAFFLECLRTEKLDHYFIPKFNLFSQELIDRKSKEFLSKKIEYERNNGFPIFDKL
NPYLR7 agonist: agonists of mosquito NPYLR7 receptor, primary screen, cell-based, Aedes aegypti, calcium fluorescence, mosquito biting behavior; Aedes aegypti neuropeptide Y-like receptor 7 (NPYLR7); HEK293T NPYLR7/Galpha15, GCaMP6s calcium fluorescence; activation, % at 10 µM; 270,000 compounds, 0.15% hits; in the data active = activation above about 40%;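 also: 0% = vehicle and 100% = reference agonist at the receptor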
Numbers without * were called inactive; . = no result shown; ! = not active in a repeat. Rule as the data show it, unless noted: active = inhibition above about 40%; inactive = the rest.

SMILES	hcGAS inh	mcGAS lum	NPYLR7 agonist
Cc1cc(O)c(CN2CCN(C)CC2)c2c1C(=O)/C(=C/c1cc3cc(Br)ccc3o1)O2	-9	-7	4
CCCCCCCN1C(=O)C(=Cc2c(NCCO)nc3ccccn3c2=O)SC1=S	-4	-7	18
Cc1ccc(C)c(C2C(C#N)C(=N)SC(=N)C2C#N)c1 (stereo not drawn)	-3	.	120*
COc1ccc(Br)cc1/C=C1/SC(=S)N(CC(=O)O)C1=O	-1	.	-1
CN(C)CCCN1c2ccccc2Sc2ccc(C(F)(F)F)cc21	-3	-6	9
CSc1nnc2c(n1)OC(c1cc(Br)c(OC(=O)c3ccc([N+](=O)[O-])cc3)c(Br)c1)Nc1ccccc1-2 (stereo not drawn)	6	42*	7
O=C1c2ccccc2-c2nc3ccccc3nc21	-1	.	2
Oc1cc2c(cc1O)C1c3ccc(O)c(O)c3OCC1(O)C2 (stereo not drawn)	-9	50*	5
Cc1ccc(-c2cnn(C(C)(C)C(=O)NCCc3ccccc3)c2)c(C)c1	-4	-7	-14
O=C1NC(=S)SC1=Cc1cc(O)c(O)c(Cl)c1	39	.	99*
Cc1ccccc1-n1c(SCC(=O)N2CCOCC2)nnc1-c1ccccc1Cl	1	-3	4
CCc1ccc(NC(=O)Cn2c(-c3nnc(C)o3)cc3ccccc32)cc1	-7	-8	8
COc1ccc2c(c1OC)C(=O)N(c1cccc(Cl)c1)C2=O	-7	.	10
O=C1c2cccc3c(NCC(O)CCl)ccc(c23)C(=O)N1c1ccccc1 (stereo not drawn)	-5	-4	94*!
COC(=O)C(C)Sc1nc2sc3c(c2c(=O)n1Cc1ccccc1)CCC3 (stereo not drawn)	10	.	-6
CCCc1cc(C(=O)OCC)c(NC(=O)C(=O)OC)s1	-1	1	.
Cc1cnn(CC2CCCN2C(C)C(=O)N2CCOCC2)c1 (stereo not drawn)	-10	.	3
CC(C)C(=O)Nc1sc2c(c1-c1nc3ccccc3s1)CCN(C(C)C)C2	78*	90*	66*
CC(=O)N1CCc2c(sc(NC(=O)Cc3ccccc3)c2-c2nc3ccccc3s2)C1	-5	.	3
CNC(=O)c1cnc(/C=C/c2csc(-c3ccsc3)n2)[nH]c1=O	2	.	67*
CC(C)OC(=O)CSc1nc2ccccc2c(=O)n1-c1ccccc1	-5	-3	-2
Cc1ccc(Cl)c2sc(=NC(=O)C(C)(C)C)n(C)c12	-2	-5	16
O=C(O)Cc1cc(I)c(Oc2ccc(O)c(I)c2)c(I)c1	-2	36	0
CC(=O)OC[C@H]1O[C@@H](Oc2cc(OC(C)=O)c3c(=O)cc(-c4ccc(OC(C)=O)cc4)oc3c2)[C@H](OC(C)=O)[C@@H](OC(C)=O)[C@@H]1OC(C)=O	-4	.	-3
CCOc1nc(Cl)c(C#N)c(-c2ccccc2)c1C#N	45*	.	6
SMILES	hcGAS inh	mcGAS lum	NPYLR7 agonist
Cc1csc(C(C#N)C(=O)c2cn(CC(=O)C(C)(C)C)nn2)n1 (stereo not drawn)	45*	-7	-1
CCN1CCc2cc(OC)c(OC)cc2C1C(NC(=O)c1ccc(Cl)cc1)C(C)C (stereo not drawn)	0	-5	-3
CN1CCC(=C2c3ccccc3Sc3ccccc32)CC1	-3	-5	54*!
Cc1cc(C(=O)NCCc2cn(-c3ccccc3)c3ccccc23)nn1C	-3	.	11
CC(CNC(=O)c1cc(Cl)c(Cl)n1C)N1CCOCC1 (stereo not drawn)	-16	.	2
CCc1nc2c(OCC=C(C)C)cccn2c1N(C)C(=O)c1cccc(OC)c1	-6	-3	7
Cc1nc2c(c(C(F)(F)F)n1)CC(C(=O)NC(C)CS(C)(=O)=O)CC2 (stereo not drawn)	-5	-11	-2
O=C(O)CN1C(=O)/C(=C\c2cc(Cc3ccccc3)ccc2O)SC1=S	-5	8	8
COc1cc(Nc2nnc(C(O)CC(C)C)s2)cc(OC)c1OC (stereo not drawn)	-3	-6	13
COCC(=O)Nc1c2c(nn1CC(=O)NCc1ccco1)CSC2	-9	-5	-2
COc1cc(C(=O)C=Cc2cccc(O)c2)ccc1O	1	41*	0
CCN(CC)S(=O)(=O)c1ccc(C)c(NS(=O)(=O)c2ccc(F)c(F)c2)c1	2	.	15
Nc1ccc(Oc2cc(N)cc(Oc3ccccc3)c2)cc1	-3	-3	74*
CCCOc1ccc(C=O)c(O)c1	2	.	1
C(=Cc1ccccc1)C=NNc1ncnc2ccccc12	-6	.	161*
CCC(C)n1cc(/C=C2/C(=O)NC(=O)N(c3ccc4c(c3)OCO4)C2=O)c2ccccc21 (stereo not drawn)	0	.	52*
CCOc1ccc(CC(=O)Oc2coc(CSc3nccc(C)n3)cc2=O)cc1	0	59*	-1

Screens (PubChem)
